Source: PubChem BioAssay (The Scripps Research Institute Molecular Screening Center)
DAX1 inh-1: DAX1 (NR0B1) inhibition, primary screen | HEK293T StAR-luciferase reporter, SF-1/DAX-1 repression relief | AID 652010 | 1.1% of 370,000 active | inhibition, % at 6.8 µM;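 active = inhibition above the mean over all tested compounds plus 3 SD, cut at about 3.6% in these data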;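 also: higher inhibition means more luminescence from relief of DAX-1 repression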
hgDAF-12 ag: activates the H. glycines DAF-12 receptor ligand-binding domain; HEK293 GAL4-hgDAF12 UAS-luciferase reporter, agonist luminescence; normalized to butyrate control; activation, % at 6.8 µM; 1.8% of 370,000 active; AID 687014;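 active = activation above a cutoff set at the mean of all screened compounds plus 3 SD, cut at about 10% in these data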
ssDAF12 agonist: activators of S. stercoralis DAF-12 nuclear receptor. AID 652126. HEK293 ssDAF-12/GRIP1 lit1-tk-luc reporter, luminescence; % of 3 µM dafachronic acid response. activation, % at 6.8 µM. 1% of 370,000 active;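 active = activation above the mean over all tested compounds plus 3 SD, cut at about 0.9% in these data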
hcDAF12 agonist: H. contortus DAF-12 activation, primary screen | HEK293 hcDAF-12 lit1-tk-luc reporter, luminescence; 0% DMSO, 100% Δ7-dafachronic acid | activation, % at 6.8 µM | 1.4% of 370,000 active | AID 652067;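 active = activation above the mean of all tested compounds plus 3 SD, cut at about 5.5% in these data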
DAX1 inh-2: NR0B1 (DAX1) inhibition. 0.99% of 340,000 active. AID 504766. HEK293 Gal4-DAX1 luciferase reporter, luminescence. inhibition, % at 6.75 µM;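 active = inhibition above the mean over all tested compounds plus 3 SD, cut at about 4.2% in these data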;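 also: inhibition shows as a rise in luminescence from relieved DAX1 repression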
Target sequence (P51843 207-470 limits assumed): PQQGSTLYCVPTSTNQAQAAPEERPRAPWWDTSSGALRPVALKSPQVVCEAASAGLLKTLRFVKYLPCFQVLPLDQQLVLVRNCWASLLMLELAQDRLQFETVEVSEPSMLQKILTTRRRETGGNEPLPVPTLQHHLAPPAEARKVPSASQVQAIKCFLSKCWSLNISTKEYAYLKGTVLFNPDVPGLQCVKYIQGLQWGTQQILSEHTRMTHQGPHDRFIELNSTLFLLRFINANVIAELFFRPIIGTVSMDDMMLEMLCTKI
Of the large screens only hits and unclear results are named; the others gave an inactive call. This is a sample that favours compounds with a hit; in the whole collection about 4.1% have one here.

CNC(=O)N/N=C(\N)c1ccccn1	none
COc1cccc(OCc2cc(C(=O)N3CCNC(=O)C3Cc3ccccc3)no2)c1 (stereo unspecified)	DAX1 inh-1 4.2
COc1ccccc1C(=O)N(Cc1ccccn1)CC1CCCO1 (stereo unspecified)	none (no result: DAX1 inh-2)
Cc1cc(C)c2c(c1)c1nnc(SCCN3CCCCC3)nc1n2C	ssDAF12 agonist 1.6, hcDAF12 agonist 6.1
COc1cc(CN2CCC(Cc3ccccc3)CC2)cc(OC)c1OC	DAX1 inh-2 5.1
Cn1nc(C(=O)Nc2ccc(S(=O)(=O)Nc3ncccn3)cc2)ccc1=O	DAX1 inh-2 5.1
CNC(=S)N=Nc1c(O)[nH]c2ccccc12	hcDAF12 agonist 5.6
Cc1ccc(S(=O)(=O)Nc2nc3ccccc3nc2NCc2ccco2)cc1	ssDAF12 agonist 1.4
CC1(C)CC(=O)C([N+](=O)[O-])=C(NCCCC(=O)O)C1	DAX1 inh-2 4.5
Cn1nc(C(=O)Nc2ccc3c(c2)OCO3)c2ccccc2c1=O	ssDAF12 agonist 2.4
CCC/C=N/NC(=O)c1ccc(F)cc1	none
COc1ccc(C(C)(NC(C)=O)c2nc(-c3cnc4ccccc4c3)cs2)cc1 (stereo unspecified)	none (no result: DAX1 inh-2)
C(=C\c1ccccc1)/C=N/N1CCN(c2ccccn2)CC1	hgDAF-12 ag 11.2
O=P(C1=C(N2CCOCC2)/C(=C\c2ccccc2)CC1)(N1CCOCC1)N1CCOCC1	hcDAF12 agonist 6.5
Cc1oc2c(C)c3oc(=O)c(CCC(=O)N4C[C@H]5C[C@@H](C4)c4cccc(=O)n4C5)c(C)c3cc2c1C	DAX1 inh-2 4.9
COC(=O)C1=C(C)N(CC(C)C)C(=S)NC1c1cccc(F)c1 (stereo unspecified)	ssDAF12 agonist 1.0 (no result: DAX1 inh-2)
COc1ccccc1NC(=O)NNC(=O)c1ccncc1	DAX1 inh-1 3.8
COc1cccc(C(C)(O)c2nc(-c3ccc(OC)c(OC)c3)cs2)c1 (stereo unspecified)	none (no result: DAX1 inh-2)
O=C(NC(=S)Nc1cccnc1)c1cc2ccccc2o1	hgDAF-12 ag 11.4
O=c1c(C=NCCCn2ccnc2)c(-c2ccccc2)[nH]n1-c1nc2ccccc2s1	DAX1 inh-1 4.3
CNc1cccc(-c2ccc(C(C)=O)s2)n1	DAX1 inh-1 4.0 (no result: DAX1 inh-2)
COc1ccc(C(=O)NCc2ccc(OCCN(C)C)cc2)cc1OC	hcDAF12 agonist 5.6
CC(C)(C)NC(=O)C(c1ccnc2ccccc12)n1c(=O)c(-c2ccco2)nc2ccccc21 (stereo unspecified)	DAX1 inh-1 4.0 (no result: DAX1 inh-2)
N#C/C(=C\c1ccccc1[N+](=O)[O-])C(=O)NCc1ccccc1	DAX1 inh-2 4.5
O=C(CSc1nnc(-c2ccccc2Br)o1)N1CCOCC1	none
COc1ccc(-c2noc(-c3ccc(Br)o3)n2)cc1	none
COc1ccc(/C(N)=N/OC(=O)c2ccc3c(c2)OCO3)cc1	hcDAF12 agonist 6.0
COC(=O)c1ccccc1NC(=O)Nc1ccc(C(=O)N2CCCC2)cc1	none
c1ccc(Cn2cnc3ccccc32)cc1	hgDAF-12 ag 13
CC(C)C(c1nnnn1Cc1ccc(F)cc1)N1CCN(c2ccc(O)cc2)CC1 (stereo unspecified)	none (no result: DAX1 inh-2)
CC(=O)c1ccc(NC(=O)[C@@]2(CC(=O)O)CC(/C=C/c3ccccc3)=NO2)cc1	none
CCCc1nc2ccc(C)cn2c1Cc1cccc(F)c1	DAX1 inh-1 3.9, ssDAF12 agonist 1.9 (no result: DAX1 inh-2)
O=C(Cc1c(Cl)cccc1Cl)Nc1ccc(S(=O)(=O)Nc2ncccn2)cc1	none
CCCc1nnc(NC(=O)c2cccc(OC)c2)s1	DAX1 inh-1 4.0, hgDAF-12 ag 13
CC(=O)Nc1ccc(S(=O)(=O)N2CCN(C(=O)N3CCCCC3)CC2)cc1	none
COC(=O)[C@]12C[C@H](CC(=O)N3CCSCC3)C(=O)N(CCc3ccc(OC)c(OC)c3)C1=C[C@H](C(C)(C)C)O[C@@H]2C	none (no result: DAX1 inh-2)
CCOC(=O)C1=C(C)C(c2ccc(OC)cc2OC)NC(=O)N1 (stereo unspecified)	none
CN1CCN(C(=S)C(=O)Nc2ccc(Br)cc2)CC1	none
O=C(Nc1ccc(OC(F)(F)F)cc1)N1CCc2nc(NCc3cccc(Oc4ccccc4)c3)ncc2C1	none (no result: DAX1 inh-2)
Cc1cccc(C(=O)Nc2cccc3cccnc23)c1	none
Cn1cc([C@]2(O)C(=O)Nc3cccc(Cl)c32)c2ccccc21	none (no result: DAX1 inh-2)
C1CC1C(=NN=C(C1CC1)C1CC1)C1CC1	none
COc1cccc(C(=O)NNC(=O)C(=O)Nc2cccc3ccccc23)c1	none
Cc1cc(Br)c2nc(-c3ccc(F)cc3)c(Cc3cccc(Cl)c3)n2c1	ssDAF12 agonist 1.3 (no result: DAX1 inh-2)
Nc1nc2c(C(=O)N3CCOCC3)nnn2c2ccccc12	DAX1 inh-2 6.2
CC(C)CNC(=O)c1cc(-c2ccc3c(c2)OCO3)on1	none
Cc1ccc(C(O)c2ncc(-c3ccc(F)cc3)[nH]2)c(C)c1 (stereo unspecified)	none (no result: DAX1 inh-2)
O=C(NC(=S)Nc1cccnc1)c1cccs1	none
Cc1ccc(NC(=O)C2CC(=O)Nc3nncn32)cc1 (stereo unspecified)	ssDAF12 agonist 8.3
CCn1ncc(C(=O)Nc2ccccc2C)c1C	none
Cc1cccc(C)c1NC(=O)C1(C)CSCC(=O)N1CCCn1ccnc1 (stereo unspecified)	ssDAF12 agonist 2.1 (no result: DAX1 inh-2)
CC(=O)c1cccc(NC(=O)NC2CCCCCCC2)c1	none
CCOc1ccc2nc(NC(=O)CN3CCN(CC)CC3)sc2c1	none
Cc1nc(-c2ccc(NC(=O)c3ccccc3Br)cc2)cs1	hgDAF-12 ag 21
C#CCC(NC(=O)c1ccc(C(F)(F)F)cc1)C(=O)NCCC (stereo unspecified)	none
O=[N+]([O-])c1ccc2cn(-c3ccccc3)nc2c1	hgDAF-12 ag 13.2, ssDAF12 agonist 1.1, hcDAF12 agonist 6.0
CSc1ccccc1NC(=O)c1cc(-c2ccc3c(c2)OCO3)on1	none
Cc1cc(SCC(=O)c2ccccc2)nc(=O)[nH]1	none
Cc1ccc(-c2cnc3cccnn23)cc1F	none (no result: DAX1 inh-2)
CS(=O)(=O)c1ccc(OC[C@@H](O)CN2CCC(C(O)(c3ccccc3)c3ccccc3)CC2)cc1	none (no result: DAX1 inh-2)
O=C(CSc1nnc(-c2ccc(Cl)cc2)o1)N1CCOCC1	hgDAF-12 ag 11.4
COC(=O)C1CCN(c2nc3ccccc3nc2C(C#N)C(=O)OCC(C)C)CC1 (stereo unspecified)	none
COC(/C=C/Nc1ccc(C)cc1)=C(C#N)C#N	hcDAF12 agonist 5.6
COc1cc(C2c3cc4c(cc3OC(NCCc3ccccc3)C2C)OCO4)cc(OC)c1OC (stereo unspecified)	none
Cc1cccc(NC(=O)c2onc3c2CCCC3)c1C	hgDAF-12 ag 11
CCOC(=O)C1CCCN(C(=O)c2ccc3oc(Cc4ccccc4)nc3c2)C1 (stereo unspecified)	hgDAF-12 ag 11
O=S(=O)(NCc1ccc2c(c1)OCO2)c1ccc(F)cc1	DAX1 inh-2 7.5
O=C(O)c1ccc(NC(=O)c2ccccc2NC(=O)c2ccccc2Cl)cc1	DAX1 inh-2 4.5
CCOC(=O)c1cnn2c(C)cc(-c3ccccc3)nc12	DAX1 inh-2 4.3
